Columns and labels:
Experiment in all cases: DAPPL (digital affinity profiling via proximity ligation, sequencing); 10 mM Tris-HCl pH 7.5, 50 mM NaCl, 1 mM DTT, 4% glycerol, room temperature, 30 min; GST-TFs on glutathione beads, 16-mer random dsDNA library, 0.1% formaldehyde crosslink after washing; high values mean tight binding
Conditions in all cases: protein: recombinant; tags: N-terminal GST; dsDNA, one strand shown
ELK1 = target: T1, ELK1 (Homo sapiens, UniProt P19419 1-428)
T1 sequence: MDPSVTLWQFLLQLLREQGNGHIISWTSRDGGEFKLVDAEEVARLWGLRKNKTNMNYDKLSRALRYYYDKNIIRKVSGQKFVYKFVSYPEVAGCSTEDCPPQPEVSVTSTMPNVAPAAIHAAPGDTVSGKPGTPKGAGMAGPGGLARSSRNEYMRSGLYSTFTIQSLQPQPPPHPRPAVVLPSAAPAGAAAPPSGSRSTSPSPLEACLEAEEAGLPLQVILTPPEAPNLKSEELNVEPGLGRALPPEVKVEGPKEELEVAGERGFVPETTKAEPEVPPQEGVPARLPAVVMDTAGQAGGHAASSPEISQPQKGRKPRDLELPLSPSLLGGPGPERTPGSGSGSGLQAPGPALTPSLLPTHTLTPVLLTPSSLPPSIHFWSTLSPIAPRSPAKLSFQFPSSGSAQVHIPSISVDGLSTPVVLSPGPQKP
In short: (§1)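 A tag-only sample was pooled with DNA-barcoded human transcription factors that had been expressed in yeast as GST fusions and captured on glutathione beads. The pools were incubated for 30 min at room temperature with 200 nmole of a random double-stranded 16-mer DNA library in Tris/NaCl/DTT/glycerol buffer, then washed, crosslinked with 0.1% formaldehyde, proximity-ligated (BsaI/T4 ligase, 1 h, 37 °C), PCR-amplified and sequenced on an Illumina NextSeq500. Binding signal is each hexamer's read frequency for a factor divided by its frequency for the tag-only sample.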

ERG = target: T2, ERG (Homo sapiens, UniProt P11308 1-479)
T2 sequence: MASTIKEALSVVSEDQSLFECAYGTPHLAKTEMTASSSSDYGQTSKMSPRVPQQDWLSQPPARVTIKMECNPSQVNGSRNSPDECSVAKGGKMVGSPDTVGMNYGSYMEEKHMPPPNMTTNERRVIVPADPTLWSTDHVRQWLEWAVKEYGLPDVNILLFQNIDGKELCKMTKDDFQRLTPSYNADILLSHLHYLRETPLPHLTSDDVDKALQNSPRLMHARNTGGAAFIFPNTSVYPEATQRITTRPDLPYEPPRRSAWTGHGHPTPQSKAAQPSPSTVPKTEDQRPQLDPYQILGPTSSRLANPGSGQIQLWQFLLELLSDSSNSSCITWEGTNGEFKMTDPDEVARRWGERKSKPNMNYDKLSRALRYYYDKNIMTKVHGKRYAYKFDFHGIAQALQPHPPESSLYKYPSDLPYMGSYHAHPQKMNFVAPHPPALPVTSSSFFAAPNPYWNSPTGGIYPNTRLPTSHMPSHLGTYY
In short: as §1

ELF1 = ELF1 (Homo sapiens, UniProt P32519 1-619)
Sequence of ELF1 (P32519 whole entry): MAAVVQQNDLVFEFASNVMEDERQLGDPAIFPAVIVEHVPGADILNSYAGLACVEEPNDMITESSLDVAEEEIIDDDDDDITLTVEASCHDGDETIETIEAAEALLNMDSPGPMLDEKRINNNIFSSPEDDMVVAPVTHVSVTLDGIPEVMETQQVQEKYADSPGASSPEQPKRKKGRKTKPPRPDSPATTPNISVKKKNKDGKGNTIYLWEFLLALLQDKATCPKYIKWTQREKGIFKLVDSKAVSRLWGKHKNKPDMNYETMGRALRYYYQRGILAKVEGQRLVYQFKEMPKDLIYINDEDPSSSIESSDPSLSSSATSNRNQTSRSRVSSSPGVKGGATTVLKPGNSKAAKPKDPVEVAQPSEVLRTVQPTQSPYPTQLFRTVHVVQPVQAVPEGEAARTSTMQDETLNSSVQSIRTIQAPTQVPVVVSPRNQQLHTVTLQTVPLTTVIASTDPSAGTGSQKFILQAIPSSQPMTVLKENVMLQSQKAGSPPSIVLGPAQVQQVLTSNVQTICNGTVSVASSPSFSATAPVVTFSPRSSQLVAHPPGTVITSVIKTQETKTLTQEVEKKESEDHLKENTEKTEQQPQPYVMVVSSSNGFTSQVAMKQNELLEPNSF
In short: as §1

EHF = target: T3, EHF (Homo sapiens, UniProt Q9NZC4 1-300)
T3 sequence: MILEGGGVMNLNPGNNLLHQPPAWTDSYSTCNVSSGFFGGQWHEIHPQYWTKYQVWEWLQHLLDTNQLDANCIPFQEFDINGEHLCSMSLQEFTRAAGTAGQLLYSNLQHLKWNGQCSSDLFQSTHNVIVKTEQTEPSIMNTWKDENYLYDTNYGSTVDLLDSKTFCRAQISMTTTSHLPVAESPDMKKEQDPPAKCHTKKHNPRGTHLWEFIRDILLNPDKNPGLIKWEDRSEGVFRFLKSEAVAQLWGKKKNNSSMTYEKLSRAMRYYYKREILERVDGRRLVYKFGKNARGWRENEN
In short: as §1

SPIB = SPIB (Homo sapiens, UniProt Q01892 1-262)
Sequence of SPIB (Q01892 whole entry): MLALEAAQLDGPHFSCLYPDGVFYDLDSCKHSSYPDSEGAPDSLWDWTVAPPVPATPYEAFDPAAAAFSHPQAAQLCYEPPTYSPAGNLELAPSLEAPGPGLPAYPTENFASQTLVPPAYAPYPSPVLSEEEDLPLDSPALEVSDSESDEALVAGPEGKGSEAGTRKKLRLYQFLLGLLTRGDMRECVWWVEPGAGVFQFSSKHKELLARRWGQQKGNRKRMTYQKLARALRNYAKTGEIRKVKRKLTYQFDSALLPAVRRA
In short: as §1

FEV = target: T4, FEV (Homo sapiens, UniProt Q99581 1-238)
T4 sequence: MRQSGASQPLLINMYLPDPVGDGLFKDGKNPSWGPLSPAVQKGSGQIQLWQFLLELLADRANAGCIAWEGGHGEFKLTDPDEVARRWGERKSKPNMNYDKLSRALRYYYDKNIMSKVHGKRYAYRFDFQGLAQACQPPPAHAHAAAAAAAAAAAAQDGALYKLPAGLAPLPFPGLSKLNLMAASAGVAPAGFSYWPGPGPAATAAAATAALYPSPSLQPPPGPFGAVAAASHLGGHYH
In short: as §1

ETV5 = ETV5 (Homo sapiens, UniProt P41161 1-510)
Sequence of ETV5 (P41161 whole entry): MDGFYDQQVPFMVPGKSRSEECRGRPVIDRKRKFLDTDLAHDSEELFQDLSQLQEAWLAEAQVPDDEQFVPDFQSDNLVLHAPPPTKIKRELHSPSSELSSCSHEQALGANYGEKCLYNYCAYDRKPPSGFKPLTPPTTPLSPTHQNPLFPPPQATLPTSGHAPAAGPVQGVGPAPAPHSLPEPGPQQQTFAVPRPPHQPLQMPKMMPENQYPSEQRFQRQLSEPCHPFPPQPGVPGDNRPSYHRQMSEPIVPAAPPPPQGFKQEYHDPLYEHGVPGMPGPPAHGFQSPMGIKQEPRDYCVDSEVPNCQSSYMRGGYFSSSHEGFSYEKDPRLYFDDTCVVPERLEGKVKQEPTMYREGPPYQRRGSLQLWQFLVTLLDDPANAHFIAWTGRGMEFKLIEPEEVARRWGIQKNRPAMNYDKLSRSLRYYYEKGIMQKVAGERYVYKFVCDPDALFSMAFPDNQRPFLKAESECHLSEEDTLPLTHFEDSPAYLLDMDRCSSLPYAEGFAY
In short: as §1

ELK4 = target: T5, ELK4 (Homo sapiens, UniProt P28324-2 1-405)
T5 sequence: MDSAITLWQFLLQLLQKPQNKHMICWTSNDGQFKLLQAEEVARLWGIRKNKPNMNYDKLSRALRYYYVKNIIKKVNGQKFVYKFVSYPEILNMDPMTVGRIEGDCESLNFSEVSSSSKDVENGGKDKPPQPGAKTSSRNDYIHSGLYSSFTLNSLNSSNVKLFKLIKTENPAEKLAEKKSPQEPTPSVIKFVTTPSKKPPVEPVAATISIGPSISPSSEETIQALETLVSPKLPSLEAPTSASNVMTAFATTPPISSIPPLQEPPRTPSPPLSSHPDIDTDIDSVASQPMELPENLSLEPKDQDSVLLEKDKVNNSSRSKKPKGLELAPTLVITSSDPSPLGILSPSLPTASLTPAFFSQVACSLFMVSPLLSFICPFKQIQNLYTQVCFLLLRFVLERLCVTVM
In short: as §1

ETV2 = target: T6, ETV2 (Homo sapiens, UniProt O00321 1-342)
T6 sequence: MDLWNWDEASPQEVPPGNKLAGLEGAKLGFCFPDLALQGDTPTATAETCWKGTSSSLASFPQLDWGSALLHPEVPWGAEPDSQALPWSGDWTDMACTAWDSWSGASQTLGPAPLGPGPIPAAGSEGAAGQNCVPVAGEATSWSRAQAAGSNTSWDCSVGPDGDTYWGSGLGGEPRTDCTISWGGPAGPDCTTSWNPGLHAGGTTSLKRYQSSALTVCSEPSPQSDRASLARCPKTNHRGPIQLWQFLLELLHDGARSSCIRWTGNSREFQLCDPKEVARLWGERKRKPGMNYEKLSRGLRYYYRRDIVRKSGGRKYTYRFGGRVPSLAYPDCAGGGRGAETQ
In short: as §1

ETV1 = ETV1 (Homo sapiens, UniProt P50549 1-477)
Sequence of ETV1 (P50549 whole entry): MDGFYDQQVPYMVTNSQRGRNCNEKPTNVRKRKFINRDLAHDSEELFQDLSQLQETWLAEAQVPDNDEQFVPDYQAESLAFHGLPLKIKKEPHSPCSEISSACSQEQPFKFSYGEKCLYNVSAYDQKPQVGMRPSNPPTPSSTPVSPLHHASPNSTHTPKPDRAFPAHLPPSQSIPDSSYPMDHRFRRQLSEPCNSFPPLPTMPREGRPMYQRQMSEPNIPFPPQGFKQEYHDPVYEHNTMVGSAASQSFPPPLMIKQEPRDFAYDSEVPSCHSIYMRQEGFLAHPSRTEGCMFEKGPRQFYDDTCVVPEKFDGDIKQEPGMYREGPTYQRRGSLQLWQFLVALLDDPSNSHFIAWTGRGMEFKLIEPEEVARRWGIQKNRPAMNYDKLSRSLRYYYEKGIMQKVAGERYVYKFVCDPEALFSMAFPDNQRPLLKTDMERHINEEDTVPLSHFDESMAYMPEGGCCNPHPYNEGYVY
In short: as §1

ERF = target: T7, ERF (Homo sapiens, UniProt P50548 1-548)
T7 sequence: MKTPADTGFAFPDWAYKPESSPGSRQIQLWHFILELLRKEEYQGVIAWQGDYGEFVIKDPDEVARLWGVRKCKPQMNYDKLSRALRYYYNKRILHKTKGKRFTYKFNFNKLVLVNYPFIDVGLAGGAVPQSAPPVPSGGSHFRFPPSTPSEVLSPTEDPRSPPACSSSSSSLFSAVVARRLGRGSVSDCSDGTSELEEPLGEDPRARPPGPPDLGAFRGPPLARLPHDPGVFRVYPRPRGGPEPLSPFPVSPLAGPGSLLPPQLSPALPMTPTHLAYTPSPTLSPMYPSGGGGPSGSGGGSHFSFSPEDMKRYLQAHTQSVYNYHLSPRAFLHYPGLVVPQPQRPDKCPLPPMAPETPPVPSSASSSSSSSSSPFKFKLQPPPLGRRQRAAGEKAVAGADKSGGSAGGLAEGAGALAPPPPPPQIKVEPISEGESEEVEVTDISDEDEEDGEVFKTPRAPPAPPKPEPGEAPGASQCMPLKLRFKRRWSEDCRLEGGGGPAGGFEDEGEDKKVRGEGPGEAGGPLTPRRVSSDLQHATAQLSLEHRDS
In short: as §1

ETV3L = target: T8, ETV3L (Homo sapiens, UniProt Q6ZN32 1-361)
T8 sequence: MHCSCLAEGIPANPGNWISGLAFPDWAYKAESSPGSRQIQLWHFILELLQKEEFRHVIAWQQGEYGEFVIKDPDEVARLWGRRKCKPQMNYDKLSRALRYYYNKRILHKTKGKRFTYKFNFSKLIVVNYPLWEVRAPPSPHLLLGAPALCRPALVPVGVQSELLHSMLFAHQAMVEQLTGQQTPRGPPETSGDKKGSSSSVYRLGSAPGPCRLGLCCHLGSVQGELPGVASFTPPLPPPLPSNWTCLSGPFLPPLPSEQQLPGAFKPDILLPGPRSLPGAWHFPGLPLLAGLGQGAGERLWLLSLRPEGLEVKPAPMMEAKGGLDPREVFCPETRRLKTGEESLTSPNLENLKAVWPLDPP
In short: as §1

ETS2 = target: T9, ETS2 (Homo sapiens, UniProt P15036 1-469)
T9 sequence: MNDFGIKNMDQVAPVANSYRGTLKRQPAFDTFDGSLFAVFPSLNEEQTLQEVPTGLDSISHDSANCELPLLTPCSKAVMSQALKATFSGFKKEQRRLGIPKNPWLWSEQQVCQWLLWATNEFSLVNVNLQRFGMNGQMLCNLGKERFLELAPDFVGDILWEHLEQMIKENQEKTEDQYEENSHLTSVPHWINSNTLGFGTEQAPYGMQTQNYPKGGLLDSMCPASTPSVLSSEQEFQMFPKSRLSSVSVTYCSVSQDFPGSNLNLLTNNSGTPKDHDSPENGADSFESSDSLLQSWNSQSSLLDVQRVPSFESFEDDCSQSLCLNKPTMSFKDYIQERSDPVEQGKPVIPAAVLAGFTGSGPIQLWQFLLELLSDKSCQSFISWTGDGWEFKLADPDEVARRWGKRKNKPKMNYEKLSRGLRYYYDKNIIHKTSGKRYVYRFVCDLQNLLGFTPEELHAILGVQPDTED
In short: as §1

SPDEF = target: T10, SPDEF (Homo sapiens, UniProt O95238 1-335)
T10 sequence: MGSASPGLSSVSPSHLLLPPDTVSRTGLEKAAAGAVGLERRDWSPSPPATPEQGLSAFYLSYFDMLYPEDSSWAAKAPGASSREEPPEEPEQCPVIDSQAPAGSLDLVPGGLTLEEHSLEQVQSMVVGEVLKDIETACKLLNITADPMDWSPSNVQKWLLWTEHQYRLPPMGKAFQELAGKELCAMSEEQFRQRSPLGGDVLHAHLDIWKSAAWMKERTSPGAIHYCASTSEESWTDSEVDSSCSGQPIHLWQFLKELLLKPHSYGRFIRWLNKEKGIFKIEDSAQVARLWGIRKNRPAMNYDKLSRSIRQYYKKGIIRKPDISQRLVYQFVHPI
In short: as §1

ETV3 = target: T11, ETV3 (Homo sapiens, UniProt P41162-2 1-143)
T11 sequence: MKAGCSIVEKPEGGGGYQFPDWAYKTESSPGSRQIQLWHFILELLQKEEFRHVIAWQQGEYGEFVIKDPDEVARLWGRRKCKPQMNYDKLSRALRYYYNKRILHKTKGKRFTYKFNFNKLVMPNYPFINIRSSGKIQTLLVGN
In short: as §1

ETV6 = ETV6 (Homo sapiens, UniProt P41212 1-452)
Sequence of ETV6 (P41212 whole entry): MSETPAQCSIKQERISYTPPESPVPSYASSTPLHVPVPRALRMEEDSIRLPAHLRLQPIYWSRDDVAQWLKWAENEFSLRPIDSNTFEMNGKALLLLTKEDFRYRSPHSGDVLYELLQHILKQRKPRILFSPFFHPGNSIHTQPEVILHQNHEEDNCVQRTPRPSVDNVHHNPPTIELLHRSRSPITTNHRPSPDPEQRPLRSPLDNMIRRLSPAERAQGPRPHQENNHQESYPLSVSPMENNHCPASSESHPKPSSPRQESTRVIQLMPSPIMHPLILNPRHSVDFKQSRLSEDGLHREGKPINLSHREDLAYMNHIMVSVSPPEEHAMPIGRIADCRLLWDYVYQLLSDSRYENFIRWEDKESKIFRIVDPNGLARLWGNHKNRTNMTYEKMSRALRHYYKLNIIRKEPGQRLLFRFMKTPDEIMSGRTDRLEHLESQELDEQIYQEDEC
In short: as §1

ELF4 = ELF4 (Homo sapiens, UniProt Q99607 1-663)
Sequence of ELF4 (Q99607 whole entry): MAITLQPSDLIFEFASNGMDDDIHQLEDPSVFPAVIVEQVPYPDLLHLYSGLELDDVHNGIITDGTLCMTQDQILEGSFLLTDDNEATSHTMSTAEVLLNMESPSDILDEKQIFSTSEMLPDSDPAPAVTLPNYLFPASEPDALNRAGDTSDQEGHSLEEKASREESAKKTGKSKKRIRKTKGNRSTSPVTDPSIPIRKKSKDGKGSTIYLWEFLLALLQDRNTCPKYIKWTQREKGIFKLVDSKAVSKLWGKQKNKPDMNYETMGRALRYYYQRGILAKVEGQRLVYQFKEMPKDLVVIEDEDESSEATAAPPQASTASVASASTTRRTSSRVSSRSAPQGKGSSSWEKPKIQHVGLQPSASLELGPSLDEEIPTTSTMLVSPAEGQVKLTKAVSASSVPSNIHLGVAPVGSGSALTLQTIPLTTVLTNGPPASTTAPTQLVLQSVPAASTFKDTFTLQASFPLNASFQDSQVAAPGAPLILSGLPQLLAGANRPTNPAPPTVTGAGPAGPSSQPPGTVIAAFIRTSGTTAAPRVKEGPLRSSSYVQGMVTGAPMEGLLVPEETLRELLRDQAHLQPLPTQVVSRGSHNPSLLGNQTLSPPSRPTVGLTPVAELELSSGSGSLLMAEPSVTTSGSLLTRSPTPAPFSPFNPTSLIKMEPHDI
In short: as §1

ELF3 = target: T12, ELF3 (Homo sapiens, UniProt P78545 1-371)
T12 sequence: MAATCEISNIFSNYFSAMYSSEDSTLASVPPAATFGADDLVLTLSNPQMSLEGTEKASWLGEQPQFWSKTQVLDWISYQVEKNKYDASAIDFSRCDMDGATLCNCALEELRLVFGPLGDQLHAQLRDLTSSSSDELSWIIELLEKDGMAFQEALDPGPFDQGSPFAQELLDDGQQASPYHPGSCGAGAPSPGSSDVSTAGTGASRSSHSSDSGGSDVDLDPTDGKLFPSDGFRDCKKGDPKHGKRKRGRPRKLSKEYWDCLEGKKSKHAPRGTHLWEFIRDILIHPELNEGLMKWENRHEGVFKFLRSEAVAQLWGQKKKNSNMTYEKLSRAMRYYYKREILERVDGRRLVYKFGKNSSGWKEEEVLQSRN
In short: as §1

ETV7 = target: T13, ETV7 (Homo sapiens, UniProt Q9Y603 1-341)
T13 sequence: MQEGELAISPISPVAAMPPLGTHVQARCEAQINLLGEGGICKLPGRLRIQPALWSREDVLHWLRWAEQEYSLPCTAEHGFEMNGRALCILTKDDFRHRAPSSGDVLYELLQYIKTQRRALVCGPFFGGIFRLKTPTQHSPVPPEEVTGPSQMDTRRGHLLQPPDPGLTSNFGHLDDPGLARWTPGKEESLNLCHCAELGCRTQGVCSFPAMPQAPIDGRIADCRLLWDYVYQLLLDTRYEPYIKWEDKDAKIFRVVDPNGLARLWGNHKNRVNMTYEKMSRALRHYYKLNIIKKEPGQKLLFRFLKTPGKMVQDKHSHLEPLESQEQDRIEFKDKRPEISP
In short: as §1

| Sequence | binding signal (ELK1) | binding signal (ERG) | binding signal (ELF1) | binding signal (EHF) | binding signal (SPIB) | binding signal (FEV) | binding signal (ETV5) | binding signal (ELK4) | binding signal (ETV2) | binding signal (ETV1) | binding signal (ERF) | binding signal (ETV3L) | binding signal (ETS2) | binding signal (SPDEF) | binding signal (ETV3) | binding signal (ETV6) | binding signal (ELF4) | binding signal (ELF3) | binding signal (ETV7) |
| --- | --- | --- | --- | --- | --- | --- | --- | --- | --- | --- | --- | --- | --- | --- | --- | --- | --- | --- | --- |
| CGACTG | 1.13 fold enrichment (6-mer frequency, TF over GST control) | 1.05 fold enrichment (6-mer frequency, TF over GST control) | 1.08 fold enrichment (6-mer frequency, TF over GST control) | 1.02 fold enrichment (6-mer frequency, TF over GST control) | 1.05 fold enrichment (6-mer frequency, TF over GST control) | 1.1 fold enrichment (6-mer frequency, TF over GST control) | 1.06 fold enrichment (6-mer frequency, TF over GST control) | 1.22 fold enrichment (6-mer frequency, TF over GST control) | 1.19 fold enrichment (6-mer frequency, TF over GST control) | 1.13 fold enrichment (6-mer frequency, TF over GST control) | 1.17 fold enrichment (6-mer frequency, TF over GST control) | 1.07 fold enrichment (6-mer frequency, TF over GST control) | 1.08 fold enrichment (6-mer frequency, TF over GST control) | 1.06 fold enrichment (6-mer frequency, TF over GST control) | 1.05 fold enrichment (6-mer frequency, TF over GST control) | 1.02 fold enrichment (6-mer frequency, TF over GST control) | – | – | – |
| ACAAGA | – | – | – | – | – | – | 1.03 fold enrichment (6-mer frequency, TF over GST control) | – | – | – | – | – | – | – | – | – | 1.03 fold enrichment (6-mer frequency, TF over GST control) | 1.1 fold enrichment (6-mer frequency, TF over GST control) | 1.02 fold enrichment (6-mer frequency, TF over GST control) |
